Our source for the activity remaining values is PubChem BioAssay.

Active and inactive are the calls of the source. The rule behind the calls is not given here.

This test concerns Aerobactin synthetase IucA (Klebsiella pneumoniae hvKP1). The test is described as follows: IucA enzyme inhibition, primary screen, biochemical, Spectrum library (AID 1346200).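 Note: 100% = wells without compound and 0% = wells lacking enzyme.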 Conditions: malachite green pyrophosphate, A620, at 8 µM, hits give low values.
In the case of `OC[C@H]1O[C@@](CO)(O[C@@H]2O[C@H](CO)[C@@H](O)[C@H](O)[C@H]2O)[C@@H](O[C@@H]2O[C@H](CO)[C@@H](O)[C@H](O)[C@H]2O)[C@@H]1O`, the activity remaining is 82.4% (inactive).

`CC1(C)CCC[C@@]2(C)C1[C@@H](O)C[C@]1(C)C2CC[C@@H]2[C@@]3(C)CC[C@H](C(C)(C)O)[C@@H]3CC[C@@]21C` (stereo not given in full): the activity remaining is 99.1% (inactive).

As for `CN(C)CCc1c[nH]c2ccc(Cn3cncn3)cc12`, the activity remaining is 102% (inactive).

For the compound `CCCCCCc1ccc(O)cc1O`, the activity remaining is 124% (inactive).

Turning to `C[C@]12CCC3c4ccc(OS(=O)(=O)O)cc4CCC3C1CCC2=O` (stereo not given in full), the activity remaining was 122% (inactive).

Consider `CCc1cc(C(N)=S)ccn1`, for which the activity remaining was 105% (inactive).

Consider `C=C1CC[C@H](O)C/C1=C/C=C1\CCCC2(C)C1CCC2C(C)CCCC(C)C` (stereo not given in full), for which the activity remaining is 113% (inactive).

For the compound `CC(=O)OCC(OC(C)=O)C(OC(C)=O)C(OC(C)=O)C(OC(C)=O)C(COC(C)=O)OC(C)=O` (stereo not given), the activity remaining is 103% (inactive).

In the case of `COc1ccc(CCN2CCC(Nc3nc4ccccc4n3Cc3ccc(F)cc3)CC2)cc1`, the activity remaining was 124% (inactive).

In the case of `CC(=O)O[C@@H]1CC2C(C)(C)C(=O)C3OC3[C@]2(C)C2CC[C@@]3(C)[C@H](c4ccoc4)OC(=O)C4OC43[C@@]21C` (stereo not given in full), the activity remaining is 101% (inactive).

Turning to `O=C(O)CCCCCCCCCCCCC1C=CCC1` (stereo not given), the activity remaining is 118% (inactive).

Take `CC(C)=CCCC1(C)C=Cc2c(O)c3c(c(CC=C(C)C)c2O1)OC12C(=CC4CC1C(C)(C)OC2(C/C=C(\C)C(N)=O)C4=O)C3=O` (stereo not given): the activity remaining is 99.6% (inactive).

For `C=CC[C@@H]1/C=C(\C)C[C@H](C)C[C@H](OC)[C@H]2O[C@@](O)(C(=O)C(=O)N3CCCC[C@H]3C(=O)O[C@H](/C(C)=C/[C@@H]3CC[C@@H](O)[C@H](OC)C3)[C@H](C)[C@@H](O)CC1=O)[C@H](C)C[C@@H]2OC`, the activity remaining was 105% (inactive).

Consider `CC(=O)N[C@@H](Cc1c[nH]c2ccccc12)C(N)=O`, for which the activity remaining was 122% (inactive).

`CN[C@H]1C[C@@H](N)[C@H](O)[C@@H](O[C@@H]2O[C@H](CO)[C@@H]3OC4(O[C@@H]3[C@@H]2O)O[C@H](C(N)CO)[C@H](O)[C@H](O)[C@H]4O)[C@@H]1O` (stereo not given in full): the activity remaining was 122% (inactive).

As for `COc1ccc(-c2cc(=O)c3c(OC)c(OC)c(OC)c(OC)c3o2)cc1`, the activity remaining is 121% (inactive).

In the case of `C=CCSSSCC=C`, the activity remaining was 91.6% (inactive).

As for `CCC(=O)OCC(=O)C1(OC(=O)CC)C(C)CC2C3CCC4=CC(=O)C=CC4(C)C3(Cl)C(O)CC21C` (stereo not given), the activity remaining is 119% (inactive).

`CC1(C)S[C@@H]2[C@H](NC(=O)[C@H](N)c3ccccc3)C(=O)N2[C@H]1C(=O)O`: the activity remaining was 101% (inactive).

On to `CN1CCc2cccc3c2C1Cc1ccc(O)c(O)c1-3` (stereo not given), for which the activity remaining was 87.4% (inactive).

With `COc1cc(O)c2c(c1)C(=O)c1cc(C)cc(O)c1C2=O`, the activity remaining was 97.7% (inactive).

In the case of `CN[C@@H]1[C@H](O)[C@H](NC)[C@H]2O[C@@]3(O)C(=O)C[C@@H](C)O[C@H]3O[C@@H]2[C@H]1O`, the activity remaining was 108% (inactive).

`O=c1[nH]c(=O)n(C2C[C@H](O)[C@@H](CO)O2)cc1C(F)(F)F` (stereo not given in full): the activity remaining is 108% (inactive).

As for `CC1=CC(=O)C2C(C)(C)CCC[C@]2(C)[C@@]1(O)CCc1ccoc1` (stereo not given in full), the activity remaining was 105% (inactive).

Turning to `C[C@@H]1O[C@@H](OC[C@H]2OC(Oc3c(-c4ccc(O)c(O)c4)oc4cc(O)cc(O)c4c3=O)[C@H](O)[C@@H](O)[C@@H]2O)[C@H](O)[C@H](O)[C@H]1O` (stereo not given in full), the activity remaining was 101% (inactive).

On to `CCCc1c(OCCCCc2nn[nH]n2)ccc(C(C)=O)c1O`, for which the activity remaining was 112% (inactive).

For `O=C(OCC(O)CO)c1ccccc1Nc1ccnc2cc(Cl)ccc12` (stereo not given), the activity remaining is 119% (inactive).

As to `O=C(O)CCCc1ccccc1`, the activity remaining is 111% (inactive).

As to `CC1(C)C=Cc2c(cc3occ(-c4ccc5c(c4)OCO5)c(=O)c3c2O)O1`, the activity remaining was 118% (inactive).

Take `COc1cc(-c2coc3cc(O[C@@H]4O[C@H](CO)[C@@H](O)[C@H](O)[C@H]4O)c(OC)c(O)c3c2=O)cc(O)c1OC`: the activity remaining is 120% (inactive).

Take `NC(Cc1cc(I)c(Oc2ccc(O)c(I)c2)c(I)c1)C(=O)O` (stereo not given): the activity remaining is 97.1% (inactive).

On to `COc1ccc([C@@H]2CC(=O)c3c(O)cc(O[C@@H]4O[C@H](CO[C@H]5O[C@@H](C)[C@H](O)[C@@H](O)[C@H]5O)[C@@H](O)[C@H](O)[C@H]4O)cc3O2)cc1O`, for which the activity remaining was 102% (inactive).

Consider `O=C1[O][Bi][O]c2ccccc21`, for which the activity remaining was 107% (inactive).

On to `C[C@H]1[C@H](C)CC[C@]2(CO)CC[C@]3(C)C(=CCC4[C@@]5(C)CC[C@H](O)C(C)(C)C5CC[C@]43C)[C@H]12` (stereo not given in full), for which the activity remaining is 117% (inactive).

On to `C=C1C(=O)O[C@@H]2C[C@@]3(C)CCC[C@H](C)C3=C[C@H]12`, for which the activity remaining was 97.8% (inactive).

As to `CC[C@@]1(O)C(=O)OCc2c1cc1n(c2=O)Cc2cc3cc(O)ccc3nc2-1`, the activity remaining is 117% (inactive).

On to `COc1cc(CNC(=O)CCCC/C=C/C(C)C)ccc1O`, for which the activity remaining was 109% (inactive).

As to `CC1(C)S[C@@H]2[C@H](NC(=O)C(C(=O)O)c3ccccc3)C(=O)N2[C@H]1C(=O)O` (stereo not given in full), the activity remaining is 114% (inactive).

Take `Cc1ccccc1OCC(O)CO` (stereo not given): the activity remaining was 95.2% (inactive).

In the case of `O=c1ccc2ccccc2o1`, the activity remaining is 124% (inactive).
